Experimental findings from PubChem BioAssay (NCI) are described below.

Some test systems named below: DU-145 prostate; K-562 leukemia; MALME-3M melanoma; MDA-MB-231 breast; RXF 393 renal; SF-268 CNS; SF-295 CNS; SF-539 CNS; UACC-257 melanoma; M14 melanoma.
Common to all, as to assay: NCI-60 one-dose screen, 48 h (100 = growth as untreated, 0 = no growth, -100 = all killed)
Holding throughout (conditions): 10 µM unless noted

The panel holds about 83,000 compounds, 20% with a hit somewhere; the sample as a whole holds those more often.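 96-well plates, one dose, 48 hours. Percent growth reported; active if below 10.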 A number with no mark means an inactive call. The source made the active and inactive calls.

`CCCCc1ccc(Nc2ccc(Nc3ccc(CCCC)cc3S(=O)(=O)O)c3c2C(=O)c2ccccc2C3=O)c(S(=O)(=O)O)c1`: the growth in the assay with DU-145 prostate is 107%; with K-562 leukemia, 114%; with MALME-3M melanoma, 110%; in the assay with MDA-MB-231 breast, 83.1%; in the assay on RXF 393 renal, 95%; in the assay with SF-268 CNS it was 99.7%. Moreover, the growth was 101% in the assay with SF-295 CNS, 96.5% in the assay with SF-539 CNS, 88.3% in the assay with UACC-257 melanoma and 101% in the assay on M14 melanoma.

On to `O=C(CSc1nnc(-c2ccc(NC(=O)c3cccnc3)cc2)o1)N[C@@H](Cc1ccc(O)cc1)C(=O)O`, for which the growth was 117% in the assay with DU-145 prostate; 93.6% with K-562 leukemia; 102% with MALME-3M melanoma; 97.7% in the assay on MDA-MB-231 breast; 109% in the assay with RXF 393 renal; 107% with SF-268 CNS. For the same compound, the growth in the assay with SF-295 CNS was 108%; in the assay with SF-539 CNS, 102%; with UACC-257 melanoma it was 99.7%; in the assay with M14 melanoma it was 100%.

For `CCCCN(CCCC)CC(C)(C)C(O)c1ccc(OC)c2ccccc12` (stereo not given), the growth was 69.2% in the assay on DU-145 prostate; 31.2% in the assay with K-562 leukemia; 47.3% with MALME-3M melanoma; 70.8% with MDA-MB-231 breast; 65% in the assay on RXF 393 renal; 85.3% in the assay with SF-268 CNS. The growth was -7.15% (active) with SF-295 CNS, 76.9% with SF-539 CNS, 60.2% with UACC-257 melanoma and 37% with M14 melanoma.

`CCN(CC)c1nc(SCC(=O)Nc2nc3ccc(C)cc3s2)nc(-c2ccccc2)c1C#N`: the growth in the assay with DU-145 prostate is 101%; with K-562 leukemia it was 86.5%; with MALME-3M melanoma, 103%; with MDA-MB-231 breast, 78%; with RXF 393 renal, 97.3%; in the assay with SF-268 CNS, 88.5%. Further, the growth in the assay on SF-295 CNS is 92.9%; in the assay with SF-539 CNS, 89.2%; with UACC-257 melanoma, 96.5%; with M14 melanoma, 101%.

`COc1ccc(-c2ccc3c(c2)sc2nc(-c4ccc(F)cc4)cn23)cc1`: the growth is 60.3% in the assay on DU-145 prostate; 76.6% in the assay on K-562 leukemia; 101% with MALME-3M melanoma; 93.5% in the assay with MDA-MB-231 breast; 98.8% in the assay on RXF 393 renal; 110% in the assay on SF-268 CNS. In addition, the growth in the assay with SF-295 CNS was 32.5%; in the assay with SF-539 CNS it was 100%; with UACC-257 melanoma it was 80.9%; in the assay with M14 melanoma it was 98%.

Regarding `CCOC(CN=Cc1cc(C)c2[nH]c3ccccc3c2c1C)OCC`, the growth is 101% in the assay with DU-145 prostate; 95.1% in the assay with K-562 leukemia; 124% in the assay on MALME-3M melanoma; 108% in the assay with MDA-MB-231 breast; 102% with RXF 393 renal; 92.5% with SF-268 CNS. In addition, the growth in the assay with SF-295 CNS is 92.4%; in the assay on SF-539 CNS it was 100%; in the assay on UACC-257 melanoma, 90.3%; with M14 melanoma, 94.4%.

Turning to `COC(=O)CCC1=C(C)C2=NC1=CC1=NC(=CC3=NC(=Cc4[nH]c(/c(=C(/C)O)c4C)=C2)C(C(C)=O)=C3C)C(C)=C1CCC(=O)OC`, the growth is 110% in the assay on DU-145 prostate; 112% with K-562 leukemia; 96% in the assay on MALME-3M melanoma; 103% with MDA-MB-231 breast; 112% in the assay with RXF 393 renal; 98.9% in the assay with SF-268 CNS. In addition, the growth with SF-295 CNS was 104%; in the assay on SF-539 CNS, 97.7%; with UACC-257 melanoma it was 90.3%; with M14 melanoma, 108%.

In the case of `Cn1cc(-c2csc(-c3cccc(F)c3)n2)c2cccnc21`, the growth was -62.7% [100 µM] (active) in the assay with DU-145 prostate; 2.45% [100 µM] (active) in the assay on K-562 leukemia; -39.1% [100 µM] (active) with MALME-3M melanoma; -50.1% [100 µM] (active) in the assay on MDA-MB-231 breast; -30.7% [100 µM] (active) in the assay with RXF 393 renal; -40.5% [100 µM] (active) in the assay with SF-268 CNS. Besides, the growth was -51.9% [100 µM] (active) in the assay on SF-295 CNS, -74.9% [100 µM] (active) in the assay on SF-539 CNS, -37.6% [100 µM] (active) with UACC-257 melanoma and -77.2% [100 µM] (active) in the assay with M14 melanoma.

Regarding `COc1ccc(C(=O)Nn2c(NCC(=O)N3c4ccccc4Sc4ccccc43)nnc2-c2ccc(O)cc2)cc1`, the growth with DU-145 prostate was 116%; in the assay on K-562 leukemia, 114%; in the assay with MALME-3M melanoma, 98.1%; in the assay on MDA-MB-231 breast it was 101%; in the assay on RXF 393 renal it was 117%; with SF-268 CNS, 111%. The growth was 107% in the assay with SF-295 CNS, 117% in the assay with SF-539 CNS, 94.9% in the assay with UACC-257 melanoma and 91.7% in the assay on M14 melanoma.

Turning to `COc1ccc(CNC(=O)C(O)C(Cc2ccccc2)NC(=O)c2[nH]c3ccccc3c(=O)c2C)cc1OC` (stereo not given), the growth is 113% with DU-145 prostate; 102% with K-562 leukemia; 111% in the assay with MALME-3M melanoma; 103% in the assay with MDA-MB-231 breast; 111% with RXF 393 renal; 102% in the assay on SF-268 CNS. Besides, the growth was 99.7% in the assay with SF-295 CNS, 107% with SF-539 CNS, 105% in the assay on UACC-257 melanoma and 106% in the assay on M14 melanoma.

Consider `NC(=N\N=C/c1cccc([N+](=O)[O-])c1)/C(N)=N\N=C/c1cccc([N+](=O)[O-])c1`, for which the growth is 58.1% in the assay on DU-145 prostate; 36.1% with K-562 leukemia; 81.4% in the assay on MALME-3M melanoma; 93.4% with MDA-MB-231 breast; 72.9% in the assay with RXF 393 renal; 65.9% in the assay with SF-268 CNS. The growth in the assay with SF-295 CNS was 92.9%; in the assay on SF-539 CNS, 89.1%; with UACC-257 melanoma, 85.6%; in the assay on M14 melanoma it was 92.8%.

In the case of `COc1cc(Cn2ncc3ccc(NC(=O)c4cc5ccccc5oc4=N)cc32)cc(OC)c1OC`, the growth in the assay with DU-145 prostate was 88.5%; in the assay on K-562 leukemia it was 16.3%; in the assay with MALME-3M melanoma, 54%; with MDA-MB-231 breast, 54.4%; with RXF 393 renal, 73.3%; with SF-268 CNS, 85.8%. Besides, the growth in the assay with SF-295 CNS was 63.6%; with SF-539 CNS it was 29.5%; in the assay with UACC-257 melanoma, 98.8%; in the assay on M14 melanoma, 29.5%.

Take `COc1cc2ncn3c(=O)c4c5c(sc4nc3c2cc1OC)CCCC5`: the growth in the assay on DU-145 prostate was 105%; with K-562 leukemia, 146%; in the assay with MALME-3M melanoma, 89.8%; with MDA-MB-231 breast it was 90.6%; in the assay with RXF 393 renal it was 105%; in the assay on SF-268 CNS, 94.3%. The growth was 101% with SF-295 CNS, 99.2% in the assay on SF-539 CNS, 119% in the assay with UACC-257 melanoma and 91.2% with M14 melanoma.
